# Results taken from PubChem BioAssay AID743446 (Broad Institute, 2014).
# Results with a measured potency or affinity are listed apart. Calls of active or inactive are those of the source. The rule behind the calls is not given here.
# Test: HEK293 cell cytotoxicity, dose response, cytotoxicity control, plate reader, cherry-picked samples (AID 743446)
# Conditions: active compounds read low; at 26 µM unless noted
row,SMILES,max activity
1,O=C(O)c1cccc(Nc2ccnc(Nc3cccc(C(=O)O)c3)n2)c1,-12.2% [at 0.05 µM] (inactive)
2,Cc1ccc(S(=O)(=O)Nc2ccc3c(c2)C(=O)N([C@H](C)CO)C[C@@H](C)[C@H](CN(C)S(=O)(=O)c2cccs2)OCCCC[C@@H](C)O3)cc1,-17.3% [at 12 µM] (inactive)
3,CC(C)CCn1cnc2c(oc3nc4c(cc32)CCCC4)c1=O,-17.8% (inactive)
4,CCc1nnc2cccc(Cl)n12,-9.24% [at 1.6 µM] (inactive)
5,CN1c2ccc(-c3ccc(F)cc3)cc2[C@H]2[C@H](CCN2C(=O)Nc2ccc(F)cc2)[C@H]1CO,39.2% [at 1.6 µM] (inactive)
6,O=C1CC(c2ccc3c(c2)OCO3)Sc2nc3ccccc3n21 (stereo not drawn),-8.84% [at 0.38 µM] (inactive)
7,O=C(Nc1cccnc1)c1cc(-c2ccc3c(c2)OCO3)on1,26.9% [at 12 µM] (inactive)
8,O=C(NCCc1ccccc1)c1ccc2c(c1)OCO2,21.8% [at 12 µM] (inactive)
9,O=C1OCCC1Sc1nnc(-c2ccc(Cl)cc2Cl)o1 (stereo not drawn),7.96% [at 0.8 µM] (inactive)
10,CCCCN(Cc1ccccc1)S(=O)(=O)c1cc2c(cc1Br)CC(C)N2C(C)=O (stereo not drawn),18.2% [at 0.38 µM] (inactive)
11,CCOc1ccc(C(=O)Nc2cccc(C(=O)O)c2C)cc1Cl,26.7% (inactive)
12,O=C(CSc1nc2ccccc2[nH]1)Nc1nc(-c2cccc(Br)c2)cs1,46.2% [at 1.6 µM] (inactive)
13,C[C@H]1CCCCO[C@@H](CN(C)C(=O)Nc2ccccc2)[C@@H](C)CN([C@@H](C)CO)C(=O)c2cc(NC(=O)NC3CCCCC3)ccc2O1,12.4% [at 0.05 µM] (inactive)
14,CCn1cc(S(=O)(=O)Nc2cccnc2)cn1,9.79% [at 0.38 µM] (inactive)
15,O=C(c1ccccc1)N1CCSc2sccc2C1=O,36.7% (inactive)
16,COC(=O)c1c(N)sc(C(=O)NCCc2ccccc2)c1C,16.2% [at 3 µM] (inactive)
17,CCCOc1ccc(F)cc1-c1cc(C(=O)Nc2cc(OC)c(OC)c(OC)c2)[nH]n1,9.95% [at 3 µM] (inactive)
18,Cc1oc(-c2ccc3c(c2)OCCO3)cc1C(=O)O,-18.6% (inactive)
19,Cc1ccc(S(=O)(=O)N2[C@@H](CO)CO[C@H]2CC(=O)OCc2ccccc2)cc1,42.9% [at 12 µM] (inactive)

row,SMILES,max activity
1,CC(=O)N1CCCCN2[C@H](CO)[C@H](c3ccc(-c4cccc(C)c4)cc3)[C@@H]2C1,30.5% [at 1.6 µM] (inactive)
2,Cc1ccc(S(=O)(=O)N(C)C[C@H]2Oc3c(cccc3N(C)C)C(=O)N([C@@H](C)CO)C[C@@H]2C)cc1,10.6% [at 6 µM] (inactive)
3,O=C(COC(=O)c1ccccc1C(=O)c1ccc(Cl)c([N+](=O)[O-])c1)NC1CC1,8.38% [at 6 µM] (inactive)
4,Cc1ccc(C(=O)CN2C(=O)c3ccccc3S2(=O)=O)cc1,11.6% [at 3 µM] (inactive)
5,O=C(Nc1ccc(N2CCOCC2)c(S(=O)(=O)Nc2ccccc2Cl)c1)c1ccc(F)cc1,-18.2% [at 0.1 µM] (inactive)
6,c1nc(CCO[C@H]2CCCCO2)cc2cc3c(cc12)OCO3,9.43% (inactive)
7,O=C(CN1C(=O)c2ccccc2S1(=O)=O)c1ccccc1Cl,32.4% (inactive)
8,C[C@H](CO)N1C[C@H](C)[C@H](CN(C)Cc2ccc(C(F)(F)F)cc2)Oc2ccc(NC(=O)Nc3ccc(F)cc3)cc2C1=O,-29.9% (inactive)
9,O=C(CN1C(=O)c2ccccc2S1(=O)=O)Nc1ncc(Cl)cc1Cl,-12.9% [at 1.6 µM] (inactive)
10,CC1(c2ccccc2Cl)NC(=O)N(CC(=O)N2CCc3ccccc32)C1=O (stereo not drawn),40.9% (inactive)
11,CC(C)c1ccc(NC(=O)N2CCN(S(=O)(=O)c3ccccc3)CC2)cc1,17.9% [at 0.38 µM] (inactive)
12,O=C(CCc1nnc(CCCCc2ccccc2)o1)N1CCCC(O)C1 (stereo not drawn),-17.7% [at 0.1 µM] (inactive)
13,C[C@H](CO)N1C[C@H](C)[C@@H](CN(C)S(=O)(=O)c2cccs2)Oc2c(cccc2N(C)C)C1=O,11.4% [at 6 µM] (inactive)
14,Cc1cc(C(=O)COC(=O)c2ccccc2O)c(C)n1CC1CCCO1 (stereo not drawn),-7.06% [at 6 µM] (inactive)
15,Cc1ccnc(Nc2nc(-c3sc(C)nc3C)cs2)c1,-16.3% [at 6 µM] (inactive)
16,OC[C@H]1[C@@H](c2ccc(-c3ccc(F)cc3)cc2)[C@@H]2CN(Cc3ccccn3)CCCCN12,-12.3% (inactive)
17,COc1cc(NC(=O)c2cccs2)c(C(=O)OCC(=O)c2cc(C)n(-c3ccccc3)c2C)cc1OC,17.2% (inactive)
18,COc1ccccc1CNS(=O)(=O)c1ccc(N2CCCC2)cc1Br,-9.37% (inactive)
19,N#C[C@H]1[C@@H](c2ccc(C3=CCCCC3)cc2)[C@H](CO)N1C(=O)c1ccccn1,74.4% [at 12 µM] (inactive)
